Measured values reported in PubChem BioAssay (NCI).
This is part of a sample that, as a whole, favours compounds with a hit. Of some 83,000 tested, about 20% had one in any assay.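 Activity criterion: percent growth below 10, measured after cells in 96-well plates were exposed to a single compound concentration for 48 hours.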 A number with no mark means an inactive call. Activity calls are given as the source filed them.

tested on: HCT-116 colon; test: NCI-60 one-dose screen, 48 h (100 = growth as untreated, 0 = no growth, -100 = all killed); conditions: 10 µM
Experimental: Growth inhibition of the HCT-116 human tumor cell line is measured as a screen for anti-cancer activity. Cells are grown in 96 well plates and exposed to the test compound for 48 hours. Compounds are tested at a single concentration, which is 10^-5 M for most compounds. The reported endpoint is percent growth (GI% or GIPRCNT), where numbers from 0 - 100% represent growth inhibition, and numbers from -100% - 0 represent cell death. For example, a value of 40 represents 60% growth inhibition. A value of 0 means no net growth occurred over the course of the experiment. A value of -40 indicates 40% of cells at the beginning of the experiment died by the end of the experiment. A value of -100 means all cells are dead at the end of the experiment.
NCI-60 Human Tumor Cell Lines Screen was performed using the standard one-dose NCI protocol, which is described in more detail at https://dtp.cancer.gov/discovery_development/nci-60/default.htm.
Compounds with GIPRCNT values below 10 were considered active. Activity score was based on GIPRCNT using the following formula: […]
Score is 0 for GIPRCNT values of 100 or above, 50 for GIPRCNT values of 0, and 100 for GIPRCNT values of -100.

SMILES	growth
O=C1C=CC(=O)N1c1ccc(I)cc1Cl	96.9%
CCOC(=O)/C(C#N)=C/c1cccc(C)c1	95.9%
NC(C(=O)O)c1ccc([N+](=O)[O-])cc1 (stereo not given)	105%
NC(C(=O)O)C(O)c1ccco1 (stereo not given)	111%
CO[C@H]1C[C@@H]2CC[C@@H](C)[C@@](O)(O2)C(=O)C(=O)N2CCCC[C@H]2C(=O)O[C@H]([C@H](C)C[C@@H]2CC[C@@H](O)[C@H](OC)C2)CC(=O)[C@H](C)C=C(C)[C@@H](O)[C@@H](OC)C(=O)[C@H](C)C[C@H](C)/C=C/C=C/C=C1C	31.1%
CC1=CC(C)(C)NC(=S)N1c1ccc(S(=O)(=O)O)c2cccc(S(=O)(=O)O)c12	107%
CCN(CC)c1ccc2nc3ccc(=[N+](CC)CC)cc-3oc2c1	-40.7% (active)
O=C(Cc1nc2ccc([N+](=O)[O-])cc2nc1CC(=O)c1cccnc1)c1cccnc1	50.5%
O=C(CS)Nc1ccc2ccccc2c1	94.6%
COc1ccc(-c2cc(-c3cc(-c4ccc(OC)cc4)nc(N)n3)nc(N)n2)cc1	103%
OC(c1ccccn1)C(O)c1ccccn1 (stereo not given)	106%
CC1CCC2C(C)(C)C3CC12CC1OC13C (stereo not given)	101%
CC(C)OC(=O)c1cc(NC(=S)OC(C)C)ccc1Cl	72.2%
CC(=O)c1c[nH]c2ccccc12	97.8%
CC1C(=O)c2ccccc2CC1C(=O)O (stereo not given)	110%
c1cc[n+](C2c3ccccc3C([n+]3ccccc3)c3ccccc32)cc1 (stereo not given)	68.2%
OC1OC(COC(c2ccccc2)(c2ccccc2)c2ccccc2)C(O)C(O)C1O (stereo not given)	90.7%
COc1ccc(/C(C#N)=C2C=C/C(=N/O)c3ccccc3\2)cc1	5.12% (active)
COc1cccc(Sc2ccc([N+](=O)[O-])c3no[n+]([O-])c23)c1	-91.4% (active)
OC1CCCc2ccccc21 (stereo not given)	111%

SMILES	growth
CC(C)C(C#N)(C(C)C)C(C)C	103%
O=C1C=C(Nc2ccc([N+](=O)[O-])cc2)c2ccccc2C1=O	18%
COC(=O)C(O)c1ccccc1 (stereo not given)	97.7%
O=C(/C=C/C(=O)c1ccccc1)c1ccccc1	87.6%
FC(F)(F)c1ccc2c(c1)N(CCCN1CCN(C3CC3)CC1)c1ccccc1S2	42.7%
CC(=O)Nc1cccc(Cl)c1C	103%
Nc1nc(N)c(N=Nc2ccc(C(=O)O)cc2)c(N)n1	95.4%
Cc1cc(O)ccc1O	96.4%
CSC[C@H](NC(=O)COc1cccc2cnccc12)C(=O)NC(Cc1ccccc1)C(O)C(=O)N1CSC[C@H]1C(=O)NC(C)(C)C (stereo not given in full)	121%
COc1cc(C(N)=O)cc(OC)c1OC	105%
CC(=O)Cc1ccc(-c2ccccc2)cc1	103%
CC(=O)c1sc2c(c1OC(=O)c1ccc(Cl)cc1Cl)c(=O)n(-c1ccccc1)c(=S)n2-c1ccccc1	-0.425% (active)
CC(=O)Nc1ccc(NC(C)=O)c2c1C(=O)c1ccccc1C2=O	79.3%
CC(=O)OCC1CCCO1 (stereo not given)	105%
Nc1nc2c(c(-c3nc(N)nc4c3CCc3ccccc3-4)n1)CCc1ccccc1-2	105%
CCC(C#N)(CC)c1ccccc1	105%
C=C1CC/C=C(\C)C(=O)C[C@@H]2[C@@H]1CC2(C)C	99.9%
O=C(O)CCCC(=O)O	100%
O=C1N(C[P+](c2ccccc2)(c2ccccc2)c2ccccc2)CCCN1C[P+](c1ccccc1)(c1ccccc1)c1ccccc1	97%
COc1ccc(Oc2c(I)cc(CC(NC(C)=O)C(=O)O)cc2I)cc1 (stereo not given)	79.6%
